Experimental data reported in PubChem BioAssay (NCI).
This is part of a sample that, as a whole, favours compounds with a hit. Of some 83,000 tested, about 20% had one in any assay.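 Cells were grown in 96-well plates and exposed to the test compound at a single concentration for 48 hours; results are reported as percent growth, with values below 10 considered active.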 Active and inactive are the calls of the source.

Tests used:
Experiment in all cases: NCI-60 one-dose screen, 48 h (100 = growth as untreated, 0 = no growth, -100 = all killed)
Settings in all cases: 10 µM unless noted
[1] = tested on: SR leukemia
[2] = tested on: RPMI-8226 leukemia
[3] = tested on: OVCAR-8 ovarian
[4] = tested on: OVCAR-5 ovarian
[5] = tested on: OVCAR-4 ovarian
[6] = tested on: SK-OV-3 ovarian
[7] = tested on: IGROV1 ovarian
[8] = tested on: OVCAR-3 ovarian
[9] = tested on: NCI/ADR-RES ovarian

| SMILES | growth [1] | growth [2] | growth [3] | growth [4] | growth [5] | growth [6] | growth [7] | growth [8] | growth [9] |
| --- | --- | --- | --- | --- | --- | --- | --- | --- | --- |
| O=S(=O)(O)CCl | 84.9% (inactive) | 98.7% (inactive) | 100% (inactive) | 98.3% (inactive) | 105% (inactive) | 107% (inactive) | 106% (inactive) | 106% (inactive) | 103% (inactive) |
| Nc1c(C(=O)c2ccc(F)cc2)sc2nc3c(cc12)CCCC3 | 46.3% (inactive) | 77.6% (inactive) | 78.5% (inactive) | 97% (inactive) | 83.9% (inactive) | 73.1% (inactive) | 77.1% (inactive) | 87.6% (inactive) | 44.8% (inactive) |
| COc1cccc(-c2nc3sccn3c2-c2ccnc(NCCCNS(=O)(=O)c3ccccc3)n2)c1 | 50.7% (inactive) | 28% (inactive) | 29.6% (inactive) | 128% (inactive) | 55.7% (inactive) | 73% (inactive) | 55.3% (inactive) | 48.2% (inactive) | 23.1% (inactive) |
| COc1cc(NCCCN=C(N)NC(N)=NC(C)C)c2ncccc2c1 | 75.2% (inactive) | 52.5% (inactive) | 88.5% (inactive) | 57.6% (inactive) | 11.3% (inactive) | 93.7% (inactive) | -12.8% (active) | 8.99% (active) | 98.8% (inactive) |
| COc1ccc(-c2cn[nH]c2-c2cc(OC)c3c(c2)OCO3)cc1 | 5.61% (active) | -1.3% (active) | 11.7% (inactive) | 46.1% (inactive) | 51% (inactive) | -1.1% (active) | -17.2% (active) | -12.3% (active) | 5.12% (active) |
| CCCOC(=O)C1(O)CCCC1 | 94.4% (inactive) | 96.5% (inactive) | 102% (inactive) | 87.2% (inactive) | 102% (inactive) | 111% (inactive) | 107% (inactive) | 129% (inactive) | 108% (inactive) |
| CCCCC[C@@H]1Cc2cc(O)c(C(=O)O)c3c2[C@H](C[C@@]2(CCCO2)O3)O1 | 64.4% (inactive) | 98.7% (inactive) | 101% (inactive) | 104% (inactive) | 94.2% (inactive) | 113% (inactive) | -4.39% (active) | 107% (inactive) | 96.1% (inactive) |
| CCCCCCCCCCCCCCCCC(Br)C(=O)O (stereo not given) | 105% (inactive) | 84.6% (inactive) | 103% (inactive) | 99.3% (inactive) | 97.8% (inactive) | 118% (inactive) | 125% (inactive) | 100% (inactive) | 110% (inactive) |
| COc1ccc(-c2nc3sccn3c2-c2ccnc(NCCCNS(=O)(=O)c3ccc(C)cc3)n2)cc1 | 33.1% (inactive) | 23.2% (inactive) | 25% (inactive) | 93.4% (inactive) | 42.9% (inactive) | 56.1% (inactive) | 33.9% (inactive) | 45.4% (inactive) | 20.8% (inactive) |
| CCCC(C(=O)OCC)C(C)OC(=O)OCC (stereo not given) | 87.6% (inactive) | 101% (inactive) | 96.4% (inactive) | 108% (inactive) | 108% (inactive) | 95.5% (inactive) | 115% (inactive) | 103% (inactive) | 105% (inactive) |
